In the supplement of paper PMC8728848:
This is one part of a sample in which the strongest signals are shown more often than they occur.

Columns and labels:
Assay in all cases: glycan array binding signal (z-score within array); higher = stronger binding
Conditions in all cases: glycan notation: IUPAC condensed, linker removed
[1] = target: Fuc(a1-2)Gal(b1-4)GlcNAc(b1-2)Man(a1-3)[Fuc(a1-2)Gal(b1-4)GlcNAc(b1-2)Man(a1-6)]Man(b1-4)GlcNAc(b1-4)[Fuc(a1-6)]GlcNAc
Method in brief: (§1)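 Glycan array data were curated from 3228 arrays in the Consortium for Functional Glycomics database and kept only where the protein sequence was available. Glycan names were converted to IUPAC-condensed notation, and columns mapping to the same glycan were averaged. The binding signal is a within-array Z-score, averaged across arrays of the same protein sequence at different concentrations or buffers and across linkers. Negative Z-scores can be read as non-binding.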

[2] = target: Fuc(a1-2)[Gal(a1-3)]Gal(b1-3)GalNAc
Method in brief: as §1

[3] = target: Fuc(a1-2)[Gal(a1-3)]Gal(b1-4)GlcNAc(b1-2)Man
Method in brief: as §1

[4] = target: Fuc(a1-2)[GalNAc(a1-3)]Gal(b1-3)GalNAc(a1-3)[Fuc(a1-2)]Gal(b1-4)GlcNAc
Method in brief: as §1

[5] = target: Fuc(a1-2)[GalNAc(a1-3)]Gal(b1-4)GlcNAc
Method in brief: as §1

[6] = target: Fuc(a1-2)[GalNAc(a1-3)]Gal(b1-4)GlcNAc(b1-2)Man
Method in brief: as §1

[7] = target: Fuc(a1-2)[GalNAc(a1-3)]Gal(b1-4)GlcNAc(b1-2)Man(a1-3)[Fuc(a1-2)[GalNAc(a1-3)]Gal(b1-4)GlcNAc(b1-2)Man(a1-6)]Man(b1-4)GlcNAc(b1-4)GlcNAc
Method in brief: as §1

[8] = target: Fuc(a1-2)[GalNAc(a1-3)]Gal(b1-4)GlcNAc(b1-3)Gal(b1-4)GlcNAc
Method in brief: as §1

[9] = target: Fuc(a1-2)[GalNAc(a1-3)]Gal(b1-4)GlcNAc(b1-3)Gal(b1-4)GlcNAc(b1-3)Gal(b1-4)GlcNAc
Method in brief: as §1

[10] = target: Fuc(a1-3)[Gal(b1-4)]GlcNAc
Method in brief: as §1

Gal(a1-3)Gal = target: Gal(a1-3)Gal
Method in brief: as §1

[11] = target: Gal(a1-3)Gal(b1-3)[Fuc(a1-4)]GlcNAc(b1-2)Man(a1-3)[Gal(a1-3)Gal(b1-3)[Fuc(a1-4)]GlcNAc(b1-2)Man(a1-6)]Man(b1-4)GlcNAc(b1-4)GlcNAc
Method in brief: as §1

Gal(a1-3)Gal(b1-4)GlcNAc = target: Gal(a1-3)Gal(b1-4)GlcNAc
Method in brief: as §1

[12] = target: Gal(a1-3)Gal(b1-4)GlcNAc(b1-3)GalNAc
Method in brief: as §1

[13] = target: Gal(a1-4)Gal(b1-3)GlcNAc(b1-2)Man(a1-3)[Gal(a1-4)Gal(b1-3)GlcNAc(b1-2)Man(a1-6)]Man(b1-4)GlcNAc(b1-4)GlcNAc
Method in brief: as §1

Gal(a1-4)Gal(b1-4)Glc = target: Gal(a1-4)Gal(b1-4)Glc
Method in brief: as §1

[14] = target: Gal(b1-3)GalNAc(b1-4)Gal(b1-4)Glc
Method in brief: as §1

[15] = target: Gal(b1-3)GlcNAc(a1-3)Gal(b1-4)GlcNAc
Method in brief: as §1

[16] = target: Gal(b1-3)GlcNAc(b1-3)Gal(b1-4)GlcNAc(b1-3)Gal(b1-4)GlcNAc(b1-2)[Gal(b1-3)GlcNAc(b1-3)Gal(b1-4)GlcNAc(b1-3)Gal(b1-4)GlcNAc(b1-6)]Man(a1-6)[Gal(b1-3)GlcNAc(b1-3)Gal(b1-4)GlcNAc(b1-3)Gal(b1-4)GlcNAc(b1-2)Man(a1-3)]Man(b1-4)GlcNAc(b1-4)[Fuc(a1-6)]GlcNAc
Method in brief: as §1

[17] = target: Gal(b1-3)GlcNAc(b1-6)[Gal(b1-3)]GalNAc
Method in brief: as §1

Gal(b1-3)GlcNAc6S = target: Gal(b1-3)GlcNAc6S
Method in brief: as §1

[18] = target: Gal(b1-3)[Neu5Ac(b2-6)]GalNAc
Method in brief: as §1

Gal(b1-4)Gal = target: Gal(b1-4)Gal
Method in brief: as §1

[19] = target: Gal(b1-4)GlcNAc(b1-2)Man(a1-3)Man(b1-4)GlcNAc(b1-4)GlcNAc
Method in brief: as §1

[20] = target: Gal(b1-4)GlcNAc(b1-2)Man(a1-3)[Gal(b1-4)GlcNAc(b1-2)Man(a1-6)]Man(b1-4)GlcNAc(b1-4)GlcNAc
Method in brief: as §1

[21] = target: Gal(b1-4)GlcNAc(b1-2)[Gal(b1-4)GlcNAc(b1-4)]Man(a1-3)[GlcNAc(b1-4)][Gal(b1-4)GlcNAc(b1-2)[Gal(b1-4)GlcNAc(b1-6)]Man(a1-6)]Man(b1-4)GlcNAc(b1-4)GlcNAc
Method in brief: as §1

[22] = target: Gal(b1-4)GlcNAc(b1-3)Gal(b1-4)GlcNAc(b1-2)[Gal(b1-4)GlcNAc(b1-3)Gal(b1-4)GlcNAc(b1-6)]Man(a1-6)[Gal(b1-4)GlcNAc(b1-3)Gal(b1-4)GlcNAc(b1-2)Man(a1-3)]Man(b1-4)GlcNAc(b1-4)[Fuc(a1-6)]GlcNAc
Method in brief: as §1

Gal3S6S(b1-4)GlcNAc6S = target: Gal3S6S(b1-4)GlcNAc6S
Method in brief: as §1

Gal6S(b1-3)GlcNAc = target: Gal6S(b1-3)GlcNAc
Method in brief: as §1

[23] = target: GalNAc(a1-3)GalNAc(b1-3)Gal(a1-4)Gal(b1-4)Glc
Method in brief: as §1

GalNAc(b1-3)GlcNAc = target: GalNAc(b1-3)GlcNAc
Method in brief: as §1

GalNAc(b1-4)GlcNAc = target: GalNAc(b1-4)GlcNAc
Method in brief: as §1

[24] = target: GalNAc(b1-4)GlcNAc(b1-2)Man
Method in brief: as §1

[25] = target: GalNAc(b1-4)GlcNAc(b1-3)GalNAc(b1-4)GlcNAc
Method in brief: as §1

GalNAc(b1-4)GlcNAc6S = target: GalNAc(b1-4)GlcNAc6S
Method in brief: as §1

GalNAc6S(b1-4)GlcNAc = target: GalNAc6S(b1-4)GlcNAc
Method in brief: as §1

[26] = target: GlcNAc(b1-2)Man(a1-3)[GlcNAc(b1-4)][GlcNAc(b1-2)Man(a1-6)]Man(b1-4)GlcNAc(b1-4)[Fuc(a1-6)]GlcNAc
Method in brief: as §1

[27] = target: GlcNAc(b1-3)Gal(b1-4)GlcNAc(b1-3)Gal(b1-4)GlcNAc(b1-3)Gal(b1-4)GlcNAc(b1-2)Man(a1-3)[GlcNAc(b1-3)Gal(b1-4)GlcNAc(b1-3)Gal(b1-4)GlcNAc(b1-3)Gal(b1-4)GlcNAc(b1-2)Man(a1-6)]Man(b1-4)GlcNAc(b1-4)[Fuc(a1-6)]GlcNAc
Method in brief: as §1

[28] = target: GlcNAc(b1-3)Gal(b1-4)GlcNAc(b1-3)Gal(b1-4)GlcNAc(b1-3)GalNAc
Method in brief: as §1

GlcNAc(b1-3)GalNAc = target: GlcNAc(b1-3)GalNAc
Method in brief: as §1

GlcNAc(b1-4)GlcNAc = target: GlcNAc(b1-4)GlcNAc
Method in brief: as §1

[29] = target: GlcNAc6S(b1-3)Gal(b1-4)GlcNAc
Method in brief: as §1

Kdn(a2-3)Gal(b1-4)Glc = target: Kdn(a2-3)Gal(b1-4)Glc
Method in brief: as §1

Kdn(a2-6)Gal(b1-4)GlcNAc = target: Kdn(a2-6)Gal(b1-4)GlcNAc
Method in brief: as §1

[30] = target: Man(a1-2)Man(a1-6)[Man(a1-3)]Man(a1-6)[Man(a1-2)Man(a1-2)Man(a1-3)]Man
Method in brief: as §1

Man(a1-6)Man = target: Man(a1-6)Man
Method in brief: as §1

[31] = target: Neu5Ac(a2-3)Gal(b1-3)GalNAc6S
Method in brief: as §1

[32] = target: Neu5Ac(a2-3)Gal(b1-4)GlcNAc(b1-2)Man(a1-3)[GlcNAc(b1-4)][Neu5Ac(a2-3)Gal(b1-4)GlcNAc(b1-2)Man(a1-6)]Man(b1-4)GlcNAc(b1-4)GlcNAc
Method in brief: as §1

[33] = target: Neu5Ac(a2-6)Gal(b1-4)GlcNAc(b1-2)[Neu5Ac(a2-6)Gal(b1-4)GlcNAc(b1-6)]Man(a1-6)[Neu5Ac(a2-6)Gal(b1-4)GlcNAc(b1-2)Man(a1-3)][GlcNAc(b1-4)]Man(b1-4)GlcNAc(b1-4)GlcNAc
Method in brief: as §1

[34] = target: Neu5Ac(a2-6)Gal(b1-4)GlcNAc(b1-3)Gal(b1-4)GlcNAc(b1-3)Gal(b1-4)GlcNAc(b1-2)Man(a1-3)[Neu5Ac(a2-6)Gal(b1-4)GlcNAc(b1-3)Gal(b1-4)GlcNAc(b1-3)Gal(b1-4)GlcNAc(b1-2)Man(a1-6)]GalNAc
Method in brief: as §1

[35] = target: Neu5Ac(a2-6)Gal(b1-4)GlcNAc(b1-3)[Neu5Ac(a2-6)Gal(b1-4)GlcNAc(b1-6)]GalNAc
Method in brief: as §1

[36] = target: Neu5Ac(b2-6)Gal(b1-4)GlcNAc
Method in brief: as §1

B1: rCNL (Clitocybe nebularis), B2ZRS9 (protein)
chain: SITPGTYNITNVAYTNRLIDLTGSNPAENTLIIGHHLNKTPSGYGNQQWTLVQLPHTTIYTMQAVNPQSYVRVRDDNLVDGAALVGSQQPTPVSIESAGNSGQFRIKIPNLGLALTLPSDANSTPIVLGEVDETSTNQLWAFESVSAV
glycan array binding signal (z-score) [1]: -0.116
glycan array binding signal (z-score) [2]: -0.222
glycan array binding signal (z-score) [3]: -0.215
glycan array binding signal (z-score) [4]: 2.47
glycan array binding signal (z-score) [5]: 3.08
glycan array binding signal (z-score) [6]: 3.12
glycan array binding signal (z-score) [7]: 4
glycan array binding signal (z-score) [8]: 3.46
glycan array binding signal (z-score) [9]: 3.25
glycan array binding signal (z-score) [10]: -0.299
glycan array binding signal (z-score) (Gal(a1-3)Gal): -0.297
glycan array binding signal (z-score) [11]: -0.27
glycan array binding signal (z-score) (Gal(a1-3)Gal(b1-4)GlcNAc): -0.098
glycan array binding signal (z-score) [12]: -0.129
glycan array binding signal (z-score) [13]: -0.187
glycan array binding signal (z-score) (Gal(a1-4)Gal(b1-4)Glc): -0.261
glycan array binding signal (z-score) [14]: -0.287
glycan array binding signal (z-score) [15]: -0.21
glycan array binding signal (z-score) [16]: -0.203
glycan array binding signal (z-score) [17]: -0.215
glycan array binding signal (z-score) (Gal(b1-3)GlcNAc6S): -0.226
glycan array binding signal (z-score) [18]: -0.305
glycan array binding signal (z-score) (Gal(b1-4)Gal): -0.215
glycan array binding signal (z-score) [19]: -0.275
glycan array binding signal (z-score) [20]: -0.13
glycan array binding signal (z-score) [21]: -0.041
glycan array binding signal (z-score) [22]: -0.147
glycan array binding signal (z-score) (Gal3S6S(b1-4)GlcNAc6S): -0.283
glycan array binding signal (z-score) (Gal6S(b1-3)GlcNAc): -0.224
glycan array binding signal (z-score) [23]: -0.001
glycan array binding signal (z-score) (GalNAc(b1-3)GlcNAc): 4.24
glycan array binding signal (z-score) (GalNAc(b1-4)GlcNAc): 6.23
glycan array binding signal (z-score) [24]: 6.09
glycan array binding signal (z-score) [25]: 7.74
glycan array binding signal (z-score) (GalNAc(b1-4)GlcNAc6S): 4.96
glycan array binding signal (z-score) (GalNAc6S(b1-4)GlcNAc): 7.28
glycan array binding signal (z-score) [26]: -0.228
glycan array binding signal (z-score) [27]: -0.217
glycan array binding signal (z-score) [28]: -0.218
glycan array binding signal (z-score) (GlcNAc(b1-3)GalNAc): -0.286
glycan array binding signal (z-score) (GlcNAc(b1-4)GlcNAc): -0.304
glycan array binding signal (z-score) [29]: -0.273
glycan array binding signal (z-score) (Kdn(a2-3)Gal(b1-4)Glc): -0.301
glycan array binding signal (z-score) (Kdn(a2-6)Gal(b1-4)GlcNAc): -0.285
glycan array binding signal (z-score) [30]: -0.296
glycan array binding signal (z-score) (Man(a1-6)Man): -0.294
glycan array binding signal (z-score) [31]: -0.232
glycan array binding signal (z-score) [32]: -0.226
glycan array binding signal (z-score) [33]: -0.222
glycan array binding signal (z-score) [34]: -0.13
glycan array binding signal (z-score) [35]: -0.221
glycan array binding signal (z-score) [36]: -0.31
